Test: E. coli DRC41 culture turbidity changes, primary screen, E. coli filamentation inducer project, strain DRC41, OD650, 48 h (AID 1152);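 further: E. coli MC1000 strain DRC41 lacking acrAB efflux pump and sulA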
Conditions: E. coli DRC41 (acrAB sulA), higher = more signal, called active from +8 up or from −8 down

z-score, inactive:
O=C1c2ccccc2[C@](Cc2ccccc2I)(C(=O)NCCN2CCOCC2)[C@H](c2ccc(CO)cc2)N1Cc1ccccc1Cl 0.065, O=C(N1CCCCC1)[C@]1(Cc2ccccc2)N=C(c2ccc(OCCCO)cc2)O[C@@H]1c1ccccc1 -0.834, CC(=O)NCCCC[C@@H]1NC(=O)[C@H]2C[C@@H](C(=O)NCCCCCCNC(=O)CS)[C@@H](c3ccc(O)cc3)N2C1=O 0.0783, O=C(CS)NCCCCCCNC(=O)[C@@H]1C[C@@H]2C(=O)NCC(=O)N2[C@@H]1c1cccc(OCCO)c1 0.74, CC[C@@H]1C=C(C(=O)O)[C@H](c2ccc(Br)cc2)N1S(=O)(=O)c1ccc(C)cc1 -0.467, CCOC(=O)C[C@H]1[C@H](OC(=O)c2ccccc2-c2ccccc2)[C@@H](NC(=O)CC(C)C)c2cc(OCCCO)ccc2N1C(=O)Cc1ccc(OC)cc1 -0.892, CCCC[C@@H]1C[C@H]1[C@@H](NC(=O)c1cccs1)c1ccc(-c2ccccc2)cc1 -1.89, COc1ccc(-c2cc3c(c(-c4ccc(Oc5ccccc5)cc4)n2)[Si](C(C)C)(C(C)C)OC3)cn1 -1.14, CC(C)C(=C=CC[C@@H](O)c1ccc(OCCO)cc1)C[C@@H](O)COCc1ccccc1 1.45
